Compound activity as filed in PubChem BioAssay.
In the library only some 3.4% were active in any assay of this set; here they are far more common.
LGR2 antag – blocks bursicon-induced cAMP signaling via Drosophila LGR2. inhibition, % at 9.99 µM. HEK293 LGR2, CRE-luciferase, bursicon-stimulated, 4 h. 380,000 compounds, 0.35% hits. AID 720647;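 active means drop in luminescence signal, shown as inhibition above about 50% in the replicate tests, limit read from the data, passing the limit was not always enough; inconclusive means probably only some replicates passing the limit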;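 further: agonist challenge used bursicon conditioned medium at about half maximal strength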
PGC1a acetyl inh – lowers PGC1a acetylation signal in U2OS cells; 350,000 compounds, 0.17% hits; AID 651687; AlphaScreen anti-acetyl-lysine; with virally co-expressed GCN5 acetyltransferase; inhibition, % at 15.6 µM;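 active means every replicate shows inhibition of at least 40%; inconclusive means mean inhibition at least 40% but some replicate below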;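 further: 0% = neutral control wells and 100% = positive control wells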
rRNA inh HTS – inhibitors of bacterial rRNA selective over humanized ribosomes; GFP signal change (wild-type ribosome), % (concentration not given with the values); AID 720706; 350,000 compounds, 1.6% hits; E. coli WT GFP vs humanized-ribosome RFP mutants, fluorescence, 24 h; hits give low values; DMSO median 0, no signal -100;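 active means significant combined selectivity score with lowered wild-type GFP, culture density cut under 30%, mutant RFP and density less affected; inactive means any of these conditions unmet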
PAX8 inh HTS – inhibitors of PAX8 transcriptional activity in RMG-I cells | RMG-I TPO-luciferase reporter, SteadyGlo, 24 h | inhibition, % at 12.6 µM | 360,000 compounds, 1.2% hits;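 active means mean replicate inhibition at least 60% with every replicate also reaching 60%; inconclusive means only one of the two criteria is met; inactive means mean below 60% and not all replicates reaching 60%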;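 further: luciferase light reporting Pax8 driven TPO promoter activity; plate controls were median of neutral control wells for no effect and mitoxantrone controls for full effect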
EWS-Fli block – blocks EWS/Fli oncoprotein-driven transcription; inhibition, % at 12.6 µM; AID 651661; A673 NR0B1-luciferase reporter, viability-normalised; 350,000 compounds, 0.67% hits;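 active means mean inhibition of at least 50% after viability correction, with every replicate also passing that limit; inconclusive means mean reaches 50% but only one of two replicates passes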;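 further: firefly luciferase signal divided by Alamar Blue viability fluorescence both relative to DMSO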
SIRT5 inh – inhibitors of human sirtuin-5 desuccinylase; Purified SirT5, succinyl-peptide AMC, trypsin-coupled fluorescence; AID 652115; inhibition, % at 15 µM; 330,000 compounds, 1.1% hits; in the data active means inhibition above about 15%; inconclusive means no clear call, values can overlap the other calls
Target sequence (Q9NXA8 whole entry, looked up): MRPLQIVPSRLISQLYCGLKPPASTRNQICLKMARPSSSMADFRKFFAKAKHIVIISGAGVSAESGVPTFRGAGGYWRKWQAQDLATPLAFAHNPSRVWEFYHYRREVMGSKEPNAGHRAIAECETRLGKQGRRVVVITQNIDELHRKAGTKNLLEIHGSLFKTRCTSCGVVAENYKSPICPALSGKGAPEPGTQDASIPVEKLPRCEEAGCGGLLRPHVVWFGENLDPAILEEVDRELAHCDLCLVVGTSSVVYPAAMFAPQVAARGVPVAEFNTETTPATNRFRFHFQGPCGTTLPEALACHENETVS
AID977621 – growth inhibition of wild-type GFP E. coli, dose response, H69 mutant RFP, cherry-pick. shares compounds with rRNA inh HTS. E. coli wild-type GFP strain growth, fluorescence, 24 h. activity change, negative = inhibition at 50 µM. 1,900 tested, under 10 active;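 active means Wild-type ribosome reporter drop at least double the humanized mutant ribosome reporter drop, growth loss under a set limit; inconclusive means no clear call, values can overlap the other calls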;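 further: wild-type GFP and H69 mutant RFP strains grown together 50/50 in each well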
AID977628 – E. coli growth inhibition, wild-type GFP versus h24 humanized RFP strain, dose response, h24 mutant RFP vs wild-type GFP, cherry-pick | activity change, negative = inhibition at 50 µM | 1,900 tested, under 10 active | E. coli WT GFP strain growth, fluorescence, 24 h | shares compounds with rRNA inh HTS | AID 977628;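 active means compound lowering the normal-ribosome reporter at least twice as much as the humanized-ribosome reporter, growth loss under a set limit; inconclusive means no clear call, values can overlap the other calls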;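 further: wild-type GFP and h24 humanized RFP strains co-cultured 1 to 1 per well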
The depositor's hits bear a star; ? = inconclusive; nt = no result shown.

SMILES	LGR2 antag	PGC1a acetyl inh	rRNA inh HTS	PAX8 inh HTS	EWS-Fli block	SIRT5 inh	AID977628	others
Cc1ccc2oc(=O)n(CCCOc3ccccc3C)c2c1	-15.1	nt	-19.0*	-28.5	-27.4	-5.4	?	AID977621=-8.36
O=C(C[C@@H]1CC[C@@H]2[C@H](COC[C@@H](O)CN2Cc2cc(F)ccc2F)O1)NCc1ccc(Cl)cc1	9.2	8.4	-9.5	10.8	8.2	5.3	nt
C[C@@H]1CN(C)C(=O)c2cc(N(C)C)ccc2O[C@@H]1CN(C)C	nt	nt	1.0	nt	nt	nt	nt
COc1ccc(-c2cn3cc(Cl)ccc3n2)cc1OC	-32.6	0.2	-26.9*	nt	-360.7	-1.4	?
Nc1nc(Nc2ccccc2F)nc(NCc2ccco2)c1[N+](=O)[O-]	-40.8	nt	-20.3*	-21.9	-6.4	1.8	nt	AID977621=?
CC(=O)N1CCN(C(=O)c2cccc(S(=O)(=O)N3c4ccccc4CC3C)c2)CC1 (centres undefined)	12.9	6.2	1.3	1.7	-7.1	-1.2	nt
Oc1[nH]c2ccccc2c1N=NC(=S)N1CCOCC1	nt	10.8	nt	nt	nt	nt	nt
COC(=O)c1ccc(Cl)c(NC(=O)c2cccc([N+](=O)[O-])c2C)c1	-1.7	-1.3	-0.6	-0.7	6.2	0.2	nt
O=C(O)CC(CC(=O)Nc1ccc(Oc2ccccc2)cc1)c1ccccc1 (centres undefined)	9.5	nt	-26.9*	20.0	21.2	-2.0	-22.5	AID977621=-18.8
Cc1ccc(-n2c(SCC(N)=O)nnc2-c2cnccn2)cc1	-17.0	4.9	-24.5*	3.6	-3.1	0.2	?	AID977621=-2.2
C[C@H](CO)N1C[C@H](C)[C@H](CN(C)C(=O)Nc2cccc3ccccc23)Oc2ccc(NC(=O)Nc3ccc4c(c3)OCO4)cc2C1=O	6.4	-13.3	-3.2	nt	4.4	6.6	nt
CN1[C@@H]2c3ccc(-c4ccncc4)c(=O)n3C[C@H]1[C@H](CO)[C@H]2C(=O)Nc1nccs1	5.2	-6.3	2.6	-4.6	2.6	-1.4	nt
O=C(Nc1cccnc1)c1sc2cccc(F)c2c1Cl	-31.0	6.2	-19.9*	-125.5	-40.3	-1.3	-2.74	AID977621=-8.16
COc1cccc(C#Cc2ccc3c(c2)[C@H]2[C@H](CCN2C(C)=O)[C@H](CO)N3)c1	5.9	-7.0	-3.5	nt	nt	-3.0	nt
CCCN1C[C@@H](C)[C@H](OC)CN(C)C(=O)c2cc(NC(=O)c3ccc(F)cc3)ccc2OC[C@@H]1C	-10.6	-6.4	0.5	nt	-3.9	4.0	nt
CC1Cc2ccccc2N1C(=O)CN1C(=O)NC(C)(CCc2ccccc2)C1=O (centres undefined)	-25.1	8.7	-17.9*	15.1	8.0	-4.6	-13.3	AID977621=-3.64
CO[C@H]1CN(C)C(=O)c2ccc(NS(C)(=O)=O)cc2OC[C@@H](C)N(CC2CCCCC2)C[C@H]1C	-6.6	-3.3	2.6	nt	1.7	-0.5	nt
CCCC(=O)Nc1ccc2c(c1)C(=O)N(C)C[C@H](OC)[C@@H](C)CN(C(=O)CC)[C@@H](C)CO2	4.9	2.6	0.9	nt	-4.1	nt	nt
CCNC(=O)Nc1ccc2c(c1)C(=O)N(C)[C@H]1CC[C@@H](CC(=O)NCC3CC3)O[C@@H]1CO2	14.4	-0.4	3.8	1.7	-1.7	nt	nt
CC1Sc2ccc(S(=O)(=O)NCc3ccccc3)cc2NC1=O (centres undefined)	14.1	-15.2	-21.2*	5.7	nt	-1.1	nt	AID977621=-13.6
CCOc1ccccc1C(=O)NCC(=O)OCCOc1cccc(Cl)c1	1.5	nt	-32.9*	-3.7	-6.5	-6.0	-5.64	AID977621=-11.5
